Results as given in the supplement of paper PMC8285479.
Counter-ions that a name gives are not always drawn. ± gives the standard deviation of the averaged measurements. Whole data set: some 1,900 compounds, median “normalised cell viability (NPI; 0 = phenylarsine oxide control, 1 = DMSO control)” near 1, cut for the lowest 2% near 0.039. What follows is part of a selection rich in the lowest values, with near analogues and random picks from the rest.

Test system: NCI-H1944
Assay: normalised cell viability (NPI; 0 = phenylarsine oxide control, 1 = DMSO control) (fraction of DMSO control); NCI-H1944 is a non-small cell lung cancer line; higher = more viable cells (less compound toxicity)
Settings: 6 days
[1] = glucocorticoid arm: hydrocortisone 2.75 uM co-treatment, compound 1 µM
[2] = glucocorticoid arm: hydrocortisone 2.75 uM co-treatment, compound 5 µM
[3] = glucocorticoid arm: hydrocortisone 2.75 uM pre-treated 2 days and continued, compound 1 µM
[4] = glucocorticoid arm: hydrocortisone 2.75 uM pre-treated 2 days and continued, compound 5 µM
[5] = glucocorticoid arm: vehicle, compound 1 µM
[6] = glucocorticoid arm: vehicle, compound 5 µM
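Also: CTB read-out in 384-well plates, triplicate wells, NPI normalised per plate against 1 µM phenylarsine oxide (0) and 0.1% DMSO (1) controls.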

SMILES | normalised cell viability [1] | normalised cell viability [2] | normalised cell viability [3] | normalised cell viability [4] | normalised cell viability [5] | normalised cell viability [6]
CCCCCCCCCCCCCCCCCCOCC(COP(=O)([O-])OCC[N+](C)(C)C)OC (stereo not given) | 1.006 ± 0.0063 | 0.993 ± 0.015 | 0.9897 ± 0.0011 | 0.989 ± 0.028 | 0.9853 ± 0.0049 | 0.9957 ± 0.0059
CC(C)c1ccccc1Cc1cc(C(=O)Nc2ccc(S(=O)(=O)c3ccccc3C(C)(C)C)cc2)c(O)c(O)c1O | 0.9933 ± 0.0099 | 0.826 ± 0.049 | 0.998 ± 0.014 | 0.961 ± 0.018 | 1.007 ± 0.0058 | 0.813 ± 0.033
CC(=O)NCC(=O)N1[C@@H]2CC[C@H]1c1ccc(Nc3ncc(C(F)(F)F)c(NC4CCC4)n3)cc12 | 0.712 ± 0.0091 | 0.552 ± 0.019 | 0.83 ± 0.0095 | 0.717 ± 0.01 | 0.301 ± 0.018 | 0.201 ± 0.017
C/C(=C\c1csc(C)n1)[C@@H]1C[C@@H]2O[C@]2(C)CCC[C@H](C)[C@H](O)[C@@H](C)C(=O)C(C)(C)[C@@H](O)CC(=O)N1 [Ixabepilone] | 0.132 ± 0.012 | 0.146 ± 0.018 | 0.484 ± 0.023 | 0.477 ± 0.05 | 0.0322 ± 0.0044 | 0.032 ± 0.004
CC(C)C[C@@H]1NC(=O)[C@@H](C(C)C)NC(=O)[C@@H]2CCCN2C(=O)[C@@H](CC(=O)O)NC(=O)[C@@H](Cc2c[nH]c3ccccc23)NC1=O | 1.01 ± 0.014 | 1 ± 0.018 | 1.02 ± 0.025 | 1.003 ± 0.0061 | 0.9943 ± 0.005 | 1.013 ± 0.0058
Cc1ncc(-c2ccnc(Nc3ccc(S(C)(=O)=O)cc3)n2)n1C(C)C | 0.584 ± 0.057 | 0.062 ± 0.0037 | 0.705 ± 0.061 | 0.319 ± 0.083 | 0.191 ± 0.045 | 0.0177 ± 0.0014
CN(C)CCC(c1ccc(Cl)cc1)c1ccccn1 (single isomer, unassigned; (+)) [(+)-Chlorpheniramine maleate] | 0.9827 ± 0.0045 | 0.997 ± 0.012 | 0.979 ± 0.004 | 1.005 ± 0.0071 | 0.968 ± 0.011 | 0.978 ± 0.003
CCCCC1(C2CCCC2)Cc2cc(OCC(=O)O)c(Cl)c(Cl)c2C1=O (stereo in doubt) [R(+)-Butylindazone] | 0.9903 ± 0.0064 | 0.958 ± 0.011 | 0.988 ± 0.01 | 0.965 ± 0.028 | 0.983 ± 0.006 | 0.9887 ± 0.004
O=C1NC(=O)/C(=C/c2ccc3nccc(-c4ccncc4)c3c2)S1 | 0.697 ± 0.026 | 0.836 ± 0.011 | 0.73 ± 0.039 | 0.848 ± 0.026 | 0.886 ± 0.023 | 0.932 ± 0.027
O=C1NCCc2[nH]c(-c3ccncc3)cc21 | 1.02 ± 0.015 | 0.0894 ± 0.0076 | 0.9933 ± 0.0072 | 0.145 ± 0.006 | 0.916 ± 0.016 | 0.0151 ± 0.0021
Cc1[nH]c(=O)c(C#N)cc1-c1ccncc1 [Milrinone] | 0.996 ± 0.013 | 1.001 ± 0.0083 | 0.998 ± 0.0035 | 1.05 ± 0.081 | 0.9903 ± 0.009 | 0.993 ± 0.015
CCCCCCCCCCCCCCCCCC(=O)OC(CC(=O)O)C[N+](C)(C)C (racemic) [DL-Stearoylcarnitine chloride] | 0.9967 ± 0.0042 | 0.906 ± 0.03 | 1.01 ± 0.019 | 0.993 ± 0.0017 | 1.013 ± 0.0058 | 0.99967 ± 0.00058
CNc1ncnc2c1ncn2[C@H]1C[C@H](OP(=O)(O)O)[C@@H](COP(=O)(O)O)O1 | 0.991 ± 0.0056 | 0.987 ± 0.029 | 1 ± 0.016 | 0.981 ± 0.027 | 0.996 ± 0.0061 | 0.9943 ± 0.0047
C[C@H](O)[C@H](O)[C@H]1CNc2nc(N)[nH]c(=O)c2N1 [(6R)-5,6,7,8-Tetrahydro-L-biopterin dihydrochloride] | 1.02 ± 0.011 | 1.01 ± 0.026 | 0.923 ± 0.18 | 1.001 ± 0.009 | 1.02 ± 0.01 | 1.02
CN1CCc2c(cc(O)c(O)c2Cl)C(c2cccc(Cl)c2)C1 (stereo not given) | 1.006 ± 0.0063 | 1.03 ± 0.03 | 1.01 ± 0.039 | 1.017 ± 0.0058 | 1 | 1.013 ± 0.0058
CNC(=O)c1nn(C)c2c1C(C)(C)Cc1cnc(Nc3ccc(N4CCN(C)CC4)cc3)nc1-2 | 0.485 ± 0.019 | 0.306 ± 0.002 | 0.549 ± 0.019 | 0.424 ± 0.013 | 0.282 ± 0.0098 | 0.126 ± 0.0072
CN1CCN(c2ccc(OC(F)(F)F)c(Nc3ncc4c(n3)-c3c(c(C(N)=O)nn3CCO)CC4)c2)CC1 | 0.183 ± 0.025 | 0.146 ± 0.02 | 0.428 ± 0.025 | 0.556 ± 0.069 | 0.0347 ± 0.0042 | 0.0361 ± 0.0086
CCC(=O)Nc1cccc(Oc2nc(Nc3ccc(N4CCN(C)CC4)cc3OC)ncc2Cl)c1 | 1.07 ± 0.017 | 1.11 ± 0.01 | 1.057 ± 0.0058 | 1.07 ± 0.035 | 1 ± 0.011 | 1.01 ± 0.01
OCCn1cc(-c2cnc3nnn(Cc4ccc5ncccc5c4)c3n2)cn1 | 1 ± 0.01 | 1.02 ± 0.026 | 1.02 ± 0.015 | 1.02 ± 0.052 | 1.01 ± 0.011 | 1.02 ± 0.015
Cc1c(NC(=O)c2ccc(C(C)(C)C)cc2)cccc1-c1cn(C)c(=O)c(Nc2ccc(C(=O)N3CCOCC3)cc2)n1 | 1.017 ± 0.0058 | 1.03 ± 0.032 | 1.007 ± 0.0058 | 0.987 ± 0.022 | 1 ± 0.0087 | 1.006 ± 0.0063
CN1C2CCC1CC(NC(=O)c1nn(C)c3ccccc13)C2 (stereo not given) [LY-278,584 maleate] | 0.9863 ± 0.0067 | 0.977 ± 0.033 | 0.9957 ± 0.0075 | 1.03 ± 0.085 | 0.9753 ± 0.0051 | 0.9783 ± 0.0091
CC(C)NCC(O)COc1ccc(CC(N)=O)cc1 (racemic) [(±)-Atenolol] | 0.987 ± 0.007 | 1.001 ± 0.0085 | 1.003 ± 0.0064 | 1.02 ± 0.021 | 1.005 ± 0.0092 | 1.01
NC(C(=O)O)C(O)C(=O)O (racemic) [DL-threo-beta-hydroxyaspartic acid] | 1.01 ± 0.011 | 1.01 ± 0.028 | 1.01 ± 0.022 | 1.01 ± 0.018 | 1.003 ± 0.0061 | 1.001 ± 0.0081
CCCN(CCc1ccccc1)C1CCc2c(O)cccc2C1 (racemic) [(±)-PPHT hydrochloride] | 0.986 ± 0.011 | 0.969 ± 0.03 | 1.05 ± 0.078 | 0.966 ± 0.02 | 1.007 ± 0.0058 | 1.003 ± 0.0058
Cl.N[C@@H](CCC(=O)O)C(=O)O [L-Glutamic acid hydrochloride] | 1.013 ± 0.0058 | 1 ± 0.029 | 1.013 ± 0.0058 | 0.989 ± 0.027 | 1.023 ± 0.0058 | 1.02 ± 0.01
